Assay results: PubChem BioAssay (EPA / NIEHS)
Inconclusive results are not listed. Active and inactive are the calls of the source. The calls were made as follows: active = hit-call score of the fitted dose curve at least 0.9, where 1 is the maximum; inconclusive = response in the unintended direction; inactive = score below 0.9.

Tests used:
[1] = TOX21_p53_BLA_p2_viability: Viability Assessment in the Tox21 HCT-116 p53 Agonism Beta-lactamase Assay, Phase 2 (AID 2283591);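 also: compound exposure lasted 16 h at 37 °C; actives lower the ATP signal meaning cytotoxicity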
Procedure, shortened: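 HCT116 p53-bla cells, 4000/well, dosed after 5 h plating (217-fold dilution of DMSO stocks) and incubated 16 h at 37C. Viability taken as cellular ATP by CellTiter-Glo luminescence after 30 min RT; signal loss marks cytotoxicity.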

[2] = target: Cellular tumor antigen p53 (Homo sapiens) (UniProt P04637); assay: TOX21_p53_BLA_p2_ratio: Tox21 HCT-116 p53 Agonism Beta-lactamase Assay, Ratio, Phase 2 (AID 2283592)
Sequence of Cellular tumor antigen p53 (Homo sapiens) (P04637 whole entry, looked up): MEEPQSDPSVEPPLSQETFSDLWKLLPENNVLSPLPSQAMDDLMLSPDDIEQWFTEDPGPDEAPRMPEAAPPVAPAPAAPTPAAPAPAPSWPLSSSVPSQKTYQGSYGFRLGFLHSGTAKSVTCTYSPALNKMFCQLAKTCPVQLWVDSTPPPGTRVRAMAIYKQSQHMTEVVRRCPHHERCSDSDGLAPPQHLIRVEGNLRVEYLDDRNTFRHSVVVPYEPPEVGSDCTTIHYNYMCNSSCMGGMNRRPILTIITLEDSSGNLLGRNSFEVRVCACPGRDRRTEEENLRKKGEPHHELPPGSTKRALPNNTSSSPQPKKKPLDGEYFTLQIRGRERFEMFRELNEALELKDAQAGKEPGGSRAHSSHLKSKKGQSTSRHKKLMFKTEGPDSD
Procedure, shortened: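 Gain-of-signal p53 agonism was scored from the beta-lactamase FRET ratio (460/530 nm, 405 nm excitation) in HCT116 cells treated 16 h at 37C, 5% CO2, with DMSO serving as negative control and baseline.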

[3] = TOX21_p53_BLA_p3_viability: Viability Assessment in the Tox21 HCT-116 p53 Agonism Beta-lactamase Assay, Phase 3 (AID 2283593);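 also: cells exposed to compound for 16 h before reading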
Procedure, shortened: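 HCT116 cells, 4000/well, dosed 5 h after plating by pin transfer (217-fold dilution from DMSO stock) and incubated 16 h at 37C, 5% CO2. Viability read as ATP luminescence with CellTiter-Glo after 30 min at room temperature.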

[4] = TOX21_p53_BLA_p4_viability: Viability Assessment in the Tox21 HCT-116 p53 Agonism Beta-lactamase Assay, Phase 4 (AID 2283597);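 also: hits lower the luminescence signal meaning cytotoxicity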
Procedure, shortened: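 Following a 16 h exposure at 37C, the treated HCT116 wells were first read for the FRET ratio. They were then lysed with CellTiter-Glo, and ATP luminescence was recorded after 30 min at room temperature.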

[5] = TOX21_p53_BLA_p5_viability: Viability Assessment in the Tox21 HCT-116 p53 Agonism Beta-lactamase Assay, Phase 5 (AID 2283600)
Procedure, shortened: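 After the 460/530 nm beta-lactamase measurement, the wells received an ATP-detection luciferase reagent; signal was read 30 min later at RT. Compound treatment lasted 16 h on cells pre-incubated 5 h post-seeding.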

[6] = target: Cellular tumor antigen p53 (Homo sapiens) (UniProt P04637); assay: TOX21_p53_BLA_p4_ratio: Tox21 HCT-116 p53 Agonism Beta-lactamase Assay, Ratio, Phase 4 (AID 2283601)
Procedure, shortened: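 HCT-116 p53 beta-lactamase reporter cells (4000/well) preincubated 5 h, then compound (217-fold dilution of DMSO stock) for 16 h at 37C. CCF4-AM substrate added 2 h at room temperature; 460/530 nm emission ratio fitted upward versus DMSO.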

[7] = Tanguay_ZF_120hpf_MORT_legacy: (Legacy) Oregon State University Tanguay Lab 120 Hour Post-fertilization zebrafish Assay for Mortality (AID 2283633);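 as to AC50: fitted as increase in binary mortality versus DMSO negative control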
Procedure, shortened: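 Static waterborne exposure from 6 to 120 hpf at 28C of single dechorionated wild-type (5D) embryos per well, 0.64% DMSO final. Death recorded present/absent by brightfield at 24 and 120 hpf.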

[8] = Tanguay_ZF_120hpf_YSE_legacy: (Legacy) Oregon State University Tanguay Lab 120 Hour Post-fertilization zebrafish Assay for Yolk Sac Edema (AID 2283634);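 as to AC50: actives raise the incidence of yolk sac edema above the DMSO baseline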
Procedure, shortened: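 Presence or absence of yolk sac edema was recorded at 120 hpf in surviving larvae. These were wild-type Tropical 5D embryos, chorion removed at 4 hpf, held in static exposure at 28C from 6 hpf with 0.64% DMSO vehicle.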

[9] = Tanguay_ZF_120hpf_AXIS_legacy: (Legacy) Oregon State University Tanguay Lab 120 Hour Post-fertilization zebrafish Assay for Body Axis Malformation (AID 2283635);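 as to AC50: potency for an increased fraction of larvae scored with body axis malformation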
Procedure, shortened: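 Binary scoring of axis defects at 120 hpf under brightfield, fitted positive versus DMSO. Tropical 5D embryos, chorion removed by pronase at 4 hpf, were singly exposed in sealed, dark plates at 28C from 6 hpf; DMSO 0.64% final.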

[10] = Tanguay_ZF_120hpf_EYE_legacy: (Legacy) Oregon State University Tanguay Lab 120 Hour Post-fertilization zebrafish Assay for Eye Malformation (AID 2283636);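 also: binary presence or absence of eye malformation scored by brightfield in 120 hpf larvae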
Procedure, shortened: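 Dechorionated Tropical 5D zebrafish embryos, one per well from 6 hpf, static exposure to 120 hpf at 28C, 0.64% DMSO. Eye malformation scored present/absent by brightfield; dead embryos not scored.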

[11] = Tanguay_ZF_120hpf_SNOU_legacy: (Legacy) Oregon State University Tanguay Lab 120 Hour Post-fertilization zebrafish Assay for Snout Malformation (AID 2283637)
Procedure, shortened: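 Dechorionated tropical 5D wild-type zebrafish embryos exposed statically from 6 to 120 hpf at 28C, one per well, in 0.64% DMSO. Snout malformation scored as present/absent by brightfield at 120 hpf; dead embryos not scored.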

[12] = Tanguay_ZF_120hpf_JAW_legacy: (Legacy) Oregon State University Tanguay Lab 120 Hour Post-fertilization zebrafish Assay for Jaw Malformation (AID 2283638);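 as to AC50: active means more embryos with jaw malformation than DMSO controls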
Procedure, shortened: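 Binary jaw-malformation call at 120 hpf by brightfield microscopy. Embryos (Tropical 5D strain, chorion removed at 4 hpf) were dosed statically at 6 hpf, one per well, at 28C with 0.64% DMSO. Embryos that died were not scored.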

[13] = Tanguay_ZF_120hpf_OTIC_legacy: (Legacy) Oregon State University Tanguay Lab 120 Hour Post-fertilization zebrafish Assay for Otic Vesicle Malformation (AID 2283639)
Procedure, shortened: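 Otic vesicle malformation is read as a yes/no morphology call at 120 hpf. Exposure is static at 28C with 0.64% (vol/vol) DMSO; embryos that die are excluded from non-mortality endpoints.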

[14] = Tanguay_ZF_120hpf_PE_legacy: (Legacy) Oregon State University Tanguay Lab 120 Hour Post-fertilization zebrafish Assay for Pericardial Edema (AID 2283640);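 as to AC50: potency for increased incidence of pericardial edema versus DMSO baseline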
Procedure, shortened: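 Scoring was binary, by brightfield microscopy at 120 hpf, and skipped where mortality occurred. Wild-type embryos were kept under sealed, foil-covered static exposure at 28C in 0.64% (vol/vol) DMSO.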

[15] = Tanguay_ZF_120hpf_BRAI_legacy: (Legacy) Oregon State University Tanguay Lab 120 Hour Post-fertilization zebrafish Assay for Brain Malformation (AID 2283641)
Procedure, shortened: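 Binary brightfield scoring of brain malformation at 120 hpf in Tropical 5D larvae held under static exposure at 28C (0.64% v/v DMSO), non-mortality endpoints skipped if dead. Positive control: 5uM trimethyltin chloride; fit versus DMSO.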

[16] = Tanguay_ZF_120hpf_SOMI_legacy: (Legacy) Oregon State University Tanguay Lab 120 Hour Post-fertilization zebrafish Assay for Somite Malformation (AID 2283647)
Procedure, shortened: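 Binary somite-defect scoring at 120 hpf, omitted for embryos that died, in wild-type (Tropical 5D) zebrafish with chorion removed by pronase at 4 hpf; static exposure began 6 hpf, single embryos per well, 28C, 0.64% DMSO; fitted positive versus DMSO.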

[17] = Tanguay_ZF_120hpf_PFIN_legacy: (Legacy) Oregon State University Tanguay Lab 120 Hour Post-fertilization zebrafish Assay for Pectoral Fin Malformation (AID 2283648);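 also: each larva judged yes or no for fin defect by brightfield with dead larvae skipped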
Procedure, shortened: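 Dechorionated Tropical 5D wild-type zebrafish embryos, one per well, statically exposed from 6 to 120 hpf at 28C with 0.64% DMSO final. Pectoral fin malformation scored present/absent by brightfield at 120 hpf; not scored in dead embryos.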

[18] = Tanguay_ZF_120hpf_CFIN_legacy: (Legacy) Oregon State University Tanguay Lab 120 Hour Post-fertilization zebrafish Assay for Caudal Fin Malformation (AID 2283649)
Procedure, shortened: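 Binary brightfield scoring of caudal fin defects at 120 hpf after static, light-shielded exposure at 28C from 6 hpf. Tropical 5D embryos, chorion removed with pronase at 4 hpf, final DMSO 0.64%.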

[19] = target: Cellular tumor antigen p53 (Homo sapiens) (UniProt P04637); assay: TOX21_p53_BLA_p3_ratio: Tox21 HCT-116 p53 Agonism Beta-lactamase Assay, Ratio, Phase 3 (AID 2283596)
Procedure, shortened: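 HCT116 p53-bla cells (4000/well) given compound in DMSO (217-fold dilution) after 5 h, incubated 16 h at 37C. CCF4-AM substrate 2 h at room temperature; 460/530 nm emission ratio, gain fitted against DMSO.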

[20] = target: Cellular tumor antigen p53 (Homo sapiens) (UniProt P04637); assay: TOX21_p53_BLA_p5_ratio: Tox21 HCT-116 p53 Agonism Beta-lactamase Assay, Ratio, Phase 5 (AID 2283599)
Procedure, shortened: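 HCT-116 p53-bla cells (4000/well) plated 5 h, dosed with compound (217-fold DMSO dilution) for 16 h at 37 C; CCF4-AM substrate 2 h at room temperature. Activity is the 460/530 nm emission ratio (405 nm excitation), fitted in gain-of-signal direction versus DMSO.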

Measured: AC50

NNC(=O)c1ccncc1
not listed: [19] | [20]
inactive: all other assays above

CCCc1ccccc1
not listed: [1] | [4] | [6] | [13] | [19] | [20]
inactive: all other assays above

O=C1CN(N=Cc2ccc([N+](=O)[O-])o2)C(=O)N1
not listed: [8] | [9] | [12] | [13] | [14] | [18]
inactive: all other assays above

NC(=O)NN=Cc1ccc([N+](=O)[O-])o1
not listed: [10] | [13]
inactive: all other assays above

CCCCOC(=O)c1ccccc1
not listed: [1] | [4] | [15] | [17] | [20]
inactive: all other assays above

CC(=O)c1ccccc1
not listed: [13]
inactive: all other assays above

CCc1ccc(O)c(C(C)(C)C)c1
active: [1] 69.5 µM | [2] 69.7 µM | [4] 79.1 µM | [6] 53.1 µM
not listed: [9] | [13] | [20]
inactive: all other assays above

C[C@]12C=CC(=O)C=C1CC[C@H]1[C@@H]3C[C@@H](O)[C@](O)(C(=O)CO)[C@@]3(C)C[C@H](O)[C@@]12F
not listed: [5] | [13]
inactive: all other assays above

CC(C)c1nnc2ccc(-c3ocnc3-c3cc(F)ccc3F)cn12
not listed: [2] | [5] | [6] | [9] | [12] | [19]
inactive: all other assays above

CCc1cccc(CC)c1N
not listed: [1] | [4] | [10] | [11] | [13] | [14] | [17]
inactive: all other assays above

OC(CCl)CCl
not listed: [6] | [13] | [18]
inactive: all other assays above

O=C(O)c1cccc(C[C@@H]2COc3ccc(OCc4nc5cc(F)ccc5s4)cc3[C@@H]2O)c1
active: [7] 26 µM | [8] 5.39 µM | [9] 5.78 µM | [11] 3.99 µM | [12] 9.13 µM | [14] 953 nM
not listed: [3] | [5] | [13]
inactive: all other assays above

OCc1c[nH]c2ccccc12
active: [2] 86.5 µM | [6] 78.9 µM
inactive: [1] | [3] | [19] | [4] | [20] | [5]

CCn1nc(C)c2c1C(=O)NCC(c1ccc(O)cc1)=N2
not listed: [4] | [5] | [8] | [14]
inactive: all other assays above

c1ccc2ncccc2c1
not listed: [13]
inactive: all other assays above
